Sampled rows, rich in hits. Any-hit rate of the full collection: about 10%.
Six1-Eya2 blk – qHTS Assay for Inhibitors of the Six1/Eya2 Interaction | AlphaScreen GST-Six1/His-Eya2 binding, biochemical; stronger effect = lower value | activity change, % (no concentration beside the values) | hit rate 0.56% among 360,000; in the data active = activity change below about -65%; inconclusive = mostly about -30% to -63%
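AlphaScreen with GST-Six1 and His-Eya2 (5X mix: 250 nM and 500 nM), glutathione donor and nickel acceptor beads; buffer 50 mM Tris pH 8.0, 300 mM NaCl, 1 mM TCEP; 1 h at 37 C in the dark.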
HP1b binding inh – HTS for Inhibitors of HP1-beta Chromodomain Interactions with Methylated Histone Tails | Potency, µM (highest dose often 114 µM), usual class: inhibitors | AlphaScreen HP1-beta / biotin-H3K9me3 peptide binding | Chromobox protein homolog 1 (Homo sapiens), P83916 | hit rate 0.56% among 390,000; also: nearly all actives have a fitted effect of over 70% in size
Target sequence (P83916 whole entry, looked up): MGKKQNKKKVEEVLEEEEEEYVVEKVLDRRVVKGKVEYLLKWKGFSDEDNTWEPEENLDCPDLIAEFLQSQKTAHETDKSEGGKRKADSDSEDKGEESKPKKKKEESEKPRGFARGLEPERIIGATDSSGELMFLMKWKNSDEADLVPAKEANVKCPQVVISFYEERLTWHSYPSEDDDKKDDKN
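AlphaScreen: HP1-beta (50 nM) preformed 30 min with biotin-H3(1-18)K9me3 peptide (50 nM) in PBS pH 7.4, 0.01% Tween-20. Compound added for 30 min at RT, then streptavidin donor/nickel chelate acceptor beads (10 ug/mL) for 30 min.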
CtBP-E1A blk – qHTS Assay for Inhibitors of the CtBP/E1A Interaction; activity change, % (test concentration not listed); AlphaScreen GST-E1A/His-CtBP binding, 1536-well; stronger effect = lower value; hit rate 0.49% among 340,000; AID 651724, 2012; CtBP / adenovirus E1A interaction (AlphaScreen); in the data active = activity change below about -65%; inconclusive = mostly about -30% to -63%
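GST-E1A and His-tagged CtBP (125 nM each as 5X stock) were preincubated with pin-transferred compound for 2 h at 37 °C in the dark, then glutathione donor and nickel acceptor beads were added for 1 h before AlphaScreen reading.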
G9a inh – qHTS Assay for Inhibitors of Histone Lysine Methyltransferase G9a. hit rate 8.8% among 350,000. G9a H3K9 monomethylation, AlphaScreen, 2 h. AID 504332, 2011. Potency, µM (highest dose often 102 µM), usual class: inhibitors; also: nearly all actives have a fitted effect of over 75% in size
Target sequence (Q96KQ7 913-1193 limits assumed): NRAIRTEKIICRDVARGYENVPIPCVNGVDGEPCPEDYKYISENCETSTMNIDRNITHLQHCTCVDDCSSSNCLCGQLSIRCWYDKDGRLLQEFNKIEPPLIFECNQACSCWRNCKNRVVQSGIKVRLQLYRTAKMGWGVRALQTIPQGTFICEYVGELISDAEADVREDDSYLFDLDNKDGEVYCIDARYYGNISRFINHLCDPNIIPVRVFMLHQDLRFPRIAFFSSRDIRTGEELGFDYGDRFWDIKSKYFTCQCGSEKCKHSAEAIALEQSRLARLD
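Using a bead-based AlphaScreen, monomethylated H3K9 product from 2 h room-temperature reactions (G9a 20 nM, peptide 500 nM, SAM 20 uM) was detected with 0.5 ug/mL rabbit anti-H3K9me1 antibody.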
JMJD2A Tudor – qHTS Assay for Inhibitors of JMJD2A-Tudor Domain; AlphaScreen JMJD2A-Tudor / H3K4me3 peptide binding; Potency, µM (series often up to 114 µM), usual class: inhibitors; hit rate 4.4% among 390,000; AID 504339, 2011; also: nearly all actives have a fitted effect of over 50% in size
BAZ2B inh – qHTS Assay for Inhibitors of BAZ2B; Potency, µM (top dose mostly 114 µM), most hits filed as inhibitors; hit rate 4.4% among 360,000; AlphaScreen BAZ2B-H3K14Ac peptide displacement; AID 504333, 2011; also: nearly all actives have a fitted effect of over 60% in size
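Compounds, titrated to a top concentration of 110 uM, were incubated 30 min at room temperature with preformed BAZ2B/acetyl-K14 H3 peptide complex (50 nM each). Proximity signal was measured by AlphaScreen after 20 min with beads.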
Large screens that a line does not name were inactive. Unless noted, calls follow the shape of the dose curve; as a rule, active = well fitted inhibition curve with a large enough effect; inconclusive = small, poorly fitted or top-dose-only effect; inactive = no such curve, though single readings can be large or run the other way.

CCNc1nc(NCC)n2c(SCC(=O)Nc3ccc(C)c(C)c3)nnc2n1	G9a inh 3.5µM, BAZ2B inh 50µM
CCc1ccccc1N(C)S(=O)(=O)c1ccc2[nH]cc(C(=O)O)c(=O)c2c1	G9a inh 44.7µM, BAZ2B inh inconclusive
C(=Nc1ccc(Nc2ccccc2)cc1)c1ccc2ccccc2c1	Six1-Eya2 blk inconclusive, HP1b binding inh inconclusive, CtBP-E1A blk inconclusive, G9a inh 1.6µM, JMJD2A Tudor inconclusive, BAZ2B inh 35µM
S=c1[nH]nc(C2CC2c2ccc(Cl)cc2)n1-c1ccc(Cl)cc1 (centres undefined)	G9a inh inconclusive, JMJD2A Tudor inconclusive, BAZ2B inh inconclusive
O=C(c1ccco1)N1CCN(CCOCCOc2cccc3ccccc23)CC1	G9a inh inconclusive, BAZ2B inh inconclusive
COc1cccc(N2CC(NC(=O)/C=C\c3ccc4c(c3)OCO4)CC2=O)c1 (centres undefined)	none (no result: Six1-Eya2 blk, CtBP-E1A blk)
COc1ccccc1Nc1nc(N)nc(CN2CCOCC2)n1	G9a inh inconclusive, BAZ2B inh 56µM
COc1cccc(C(C)N(C)Cc2nc(-c3ccoc3)oc2C)c1 (centres undefined)	G9a inh inconclusive
COc1ccc(-n2c(=O)c3c4c(sc3n(Cc3ccc(F)cc3)c2=O)CCCC4)c(OC)c1	G9a inh inconclusive (no result: Six1-Eya2 blk, CtBP-E1A blk)
CCOc1ncccc1C(=O)OCCCC(=O)c1ccc(Br)cc1	none (no result: CtBP-E1A blk)
Cc1ccc(NC(=O)CSc2nnc3c(n2)[nH]c2ccccc23)cc1	none
CCOC(=O)c1c(CC(C)C)csc1/N=C/C1C(=O)CCCC1=O	G9a inh 50µM, BAZ2B inh inconclusive
O=c1ccc2cc(S(=O)(=O)Nc3ccc(F)c(Cl)c3)ccc2[nH]1	none (no result: Six1-Eya2 blk, CtBP-E1A blk)
CNC(=O)COC(=O)/C=C/c1c(C)nn(-c2ccccc2)c1C	G9a inh 50µM
O=C(COc1ccc(Cl)cc1)Nc1ccc(-c2nc3ccccc3s2)c(O)c1	none (no result: Six1-Eya2 blk, CtBP-E1A blk)
Cc1ccc(S(=O)(=O)CCC(=O)c2ccc(F)cc2)cc1	none
CCOc1ccc(NC(=O)CN(C)C(=O)c2cc(-c3ccc(OC)cc3)nc3ccccc23)cc1OCC	G9a inh 50.1µM
COCCCNC(=O)c1nn(-c2ccc(C)cc2)nc1CO	none (no result: Six1-Eya2 blk, CtBP-E1A blk)
CC(=O)NC(=S)Nc1cccc([N+](=O)[O-])c1	none
COc1ccccc1C(=O)/C=C/c1ccc(N2CCCCC2)c([N+](=O)[O-])c1	HP1b binding inh 32µM, G9a inh 13µM, JMJD2A Tudor 8.9µM, BAZ2B inh 6.3µM
O=C(c1ccccc1)N1N=C(c2ccco2)CC1c1cccs1 (centres undefined)	HP1b binding inh inconclusive, JMJD2A Tudor 35µM, BAZ2B inh inconclusive (no result: G9a inh)
CCCn1c(O)c(CN2CCCCC2)c(C)c(C#N)c1=O	JMJD2A Tudor inconclusive
CCOc1ccc(OCC)c(NS(=O)(=O)c2cccc3nsnc23)c1	HP1b binding inh inconclusive, G9a inh inconclusive, JMJD2A Tudor inconclusive, BAZ2B inh 50µM
O=C(Cc1ccccc1)Nc1c(C(=O)Nc2ccccc2F)oc2ccccc12	none (no result: Six1-Eya2 blk, CtBP-E1A blk)
CC1CCCN(C(=O)c2ccc([N+](=O)[O-])o2)C1 (centres undefined)	none
CC(NC(=O)C(=O)NCCC1=CCCCC1)c1ccccc1 (centres undefined)	none
CCOC(=O)c1c(/N=C/c2ccc(OC)cc2O)sc2c1CCN(C)C2	HP1b binding inh inconclusive, JMJD2A Tudor 45µM, BAZ2B inh 40µM (no result: G9a inh)
CCCSc1nc(-c2ccccc2)[nH]c1S(=O)(=O)c1ccc(C)cc1	G9a inh 12.6µM (no result: Six1-Eya2 blk, CtBP-E1A blk)
COCC(=O)N1CCC2(CC1)CCN(C(=O)Nc1cccc(C#N)c1)CC2	none (no result: Six1-Eya2 blk, HP1b binding inh, CtBP-E1A blk, JMJD2A Tudor, BAZ2B inh)
NC(=O)c1oc2ccccc2c1NC(=O)C1CC(=O)N(c2ccccc2)C1 (centres undefined)	G9a inh 45µM
